Measured values published in PubChem BioAssay (NCI).
About 83,000 compounds went through this panel and 20% of them were active in at least one assay; those are over-represented in the sample as a whole.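 Values shown are percent growth following 48 h exposure of cells in 96-well plates to a single concentration of compound; below 10 was considered active.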 Activity calls are given as the source filed them.

What was measured:
Experiment in all cases: NCI-60 one-dose screen, 48 h (100 = growth as untreated, 0 = no growth, -100 = all killed)
Settings in all cases: 10 µM unless noted
[1] = test system: SK-MEL-2 melanoma
[2] = test system: EKVX NSCLC
[3] = test system: SN12C renal
[4] = test system: UO-31 renal
[5] = test system: TK-10 renal
[6] = test system: ACHN renal
[7] = test system: CAKI-1 renal
[8] = test system: CCRF-CEM leukemia
[9] = test system: MOLT-4 leukemia
[10] = test system: SR leukemia
[11] = test system: RPMI-8226 leukemia
[12] = test system: OVCAR-8 ovarian
[13] = test system: OVCAR-5 ovarian
[14] = test system: OVCAR-4 ovarian
[15] = test system: SK-OV-3 ovarian
[16] = test system: IGROV1 ovarian
[17] = test system: OVCAR-3 ovarian
[18] = test system: HS 578T breast
[19] = test system: NCI/ADR-RES ovarian

Measured: growth

O=C(Nc1ccc(F)cc1)Nc1ccc(NC(=O)c2cc(Cl)nc3ccccc23)cc1
active: [18] 9.05%
inactive: [1] 90.3% | [2] 89.2% | [3] 73.6% | [4] 83.1% | [5] 83.5% | [6] 102% | [7] 78.5% | [8] 41.9% | [9] 64.2% | [10] 74.1% | [11] 26.5% | [12] 42.9% | [13] 92.9% | [14] 51.2% | [15] 59.8% | [16] 52.6% | [17] 12.2% | [19] 99.7%

O=C(N/N=C/c1cc2ccccc2n2nnnc12)Nc1ccccc1
inactive: [1] 105% | [2] 98% | [3] 100% | [4] 94.1% | [5] 101% | [6] 108% | [7] 94.5% | [8] 103% | [9] 101% | [10] 87.4% | [11] 101% | [12] 103% | [13] 106% | [14] 108% | [15] 112% | [16] 112% | [17] 111% | [18] 109% | [19] 105%

CCN(CC)CC[n+]1cc2cc(OC)c(OC)cc2c2ccc3cc4c(cc3c21)OCO4
inactive: [1] 14.8% | [2] 17.5% | [5] 12.2% | [7] 26.5% | [17] 13.4% | [19] 70.5%
active: [3] 3.54% | [4] 8.71% | [6] 8.72% | [8] 1.03% | [9] -5.52% | [10] -11.3% | [11] -32.7% | [12] -82.8% | [13] 6.85% | [14] 1.21% | [15] -10.7% | [16] -44.1% | [18] -4.12%

O=C(c1nnc(Nc2ccccc2Br)o1)c1c[nH]c2ccccc12
inactive: [1] 110% | [2] 104% | [3] 93.4% | [4] 87% | [5] 112% | [6] 90.8% | [7] 87.4% | [8] 97.5% | [9] 106% | [10] 103% | [11] 93.6% | [12] 94.9% | [13] 99.6% | [14] 106% | [15] 83% | [16] 72.6% | [17] 97.2% | [18] 104% | [19] 102%

CCCC/C=N/NC(=S)NCc1ccccc1
inactive: [1] 106% | [2] 101% | [3] 96.1% | [4] 93.3% | [5] 103% | [6] 99.4% | [7] 100% | [8] 99.1% | [9] 95% | [10] 95% | [11] 97.6% | [12] 97.5% | [13] 92.7% | [14] 96.3% | [15] 88.9% | [16] 110% | [17] 104% | [18] 95% | [19] 104%

CC(C)(C)c1cc(/C=N/NC(=O)c2ccccc2NC(=O)c2cccs2)c(O)c(C(C)(C)C)c1
active: [8] 4.59% | [10] -27.2% | [14] -34.6% | [17] 6.92%
inactive: [1] 36.9% | [2] 35% | [3] 40.6% | [4] 10.7% | [5] 28.8% | [6] 21.9% | [7] 19.8% | [9] 16.5% | [11] 32.5% | [12] 10.1% | [13] 67.7% | [15] 31.8% | [16] 36.3% | [18] 71.5% | [19] 18.8%

COc1cc2nc(-c3ccc(C(F)(F)F)cc3)cc(OCCCN3CCCC3)c2cc1OC
active: [7] -7.36%
inactive: [1] 49.3% | [2] 65% | [3] 44.5% | [4] 31.5% | [5] 100% | [6] 39.1% | [8] 38.5% | [9] 46.2% | [10] 19.4% | [11] 21.6% | [12] 48.7% | [13] 56.9% | [14] 57.1% | [15] 88.6% | [16] 36.2% | [17] 64.8% | [18] 64.4% | [19] 46.4%

NC(=NCCCOc1ccc(F)cc1)Nc1ccc(I)cc1
inactive: [1] 84.1% | [2] 76% | [3] 81% | [4] 59.2% | [5] 73% | [6] 73.5% | [7] 74.5% | [8] 79.3% | [9] 40.9% | [10] 58% | [11] 64.8% | [12] 89.3% | [13] 89.9% | [14] 45.7% | [15] 81.8% | [16] 66.3% | [17] 80.5% | [18] 84.6% | [19] 81.5%

O=C(CSc1nc2sc3c(c2c(=O)n1-c1ccc(Cl)cc1)CCCC3)Nc1nc(-c2cccc(Br)c2)cs1
inactive: [1] 97% | [2] 75% | [3] 79.5% | [4] 74.6% | [5] 113% | [6] 91.1% | [7] 49% | [8] 87.7% | [9] 87.1% | [10] 80.6% | [11] 96.4% | [12] 68.1% | [13] 75.7% | [14] 72.9% | [15] 94.2% | [16] 72.6% | [17] 89% | [18] 72.6% | [19] 80.5%

O=C(CCN1CCCC1)Nc1ccc2c(NCc3ccccc3)c3ccccc3nc2c1
active: [1] -1.81% | [2] 4.75% | [3] -5.99% | [4] 1.35% | [5] 1.15% | [6] 9.88% | [7] 5.35% | [8] -23.6% | [9] -17.5% | [10] -14.8% | [11] -35.3% | [12] 4.52% | [14] -13.8% | [15] -10.9% | [16] 3.89% | [17] -33.4% | [18] -10.7%
inactive: [13] 14.8% | [19] 72.5%

COC(=O)C1=C(C(=O)ON)C2C=CC1(C(Cc1ccccc1)Nc1ccccc1)O2 (centres undefined)
inactive: [1] 86.7% | [2] 91.9% | [3] 87.4% | [4] 16.9% | [7] 57.3% | [9] 12.9% | [11] 11.8% | [12] 91.2% | [13] 105% | [14] 69% | [15] 104% | [16] 75.9% | [18] 108% | [19] 94.6%
active: [5] -63.7% | [6] -99.7% | [8] -7.87% | [10] 4.9% | [17] -100%

CCN(CC)c1ccc(/C=N/NC(=O)CSc2nc3ccccc3c(=O)n2Cc2ccc(S(N)(=O)=O)cc2)c(O)c1
inactive: [1] 10.5% | [2] 35.1% | [3] 32.5% | [4] 45.9% | [5] 15.1% | [6] 33.6% | [7] 31% | [8] 10.8% | [9] 11.1% | [10] 10.4% | [11] 17.1% | [12] 20.4% | [13] 45% | [14] 12.6% | [15] 21.6% | [16] 26.4% | [17] 15% | [18] 63% | [19] 87.2%

O=C(/C=C/c1ccc(Cl)cc1)c1ccc(NC(=O)N2CCN(c3cc4c(cc3F)c(=O)c(C(=O)O)cn4C3CC3)CC2)cc1
inactive: [1] 98.2% | [2] 98.4% | [3] 86.4% | [4] 80.2% | [5] 107% | [6] 101% | [7] 82.7% | [8] 72.2% | [9] 92.1% | [10] 22% | [11] 79.1% | [12] 65.3% | [13] 103% | [14] 99.2% | [15] 99.1% | [16] 89.2% | [17] 93.8% | [18] 86.7% | [19] 99.8%

CN(C)CCn1c2ccc(Br)cc2c2nc3ccccc3nc21
inactive: [1] 41.8% | [2] 41.6% | [3] 26.5% | [4] 11% | [5] 62.4% | [7] 13.8% | [8] 28.4% | [9] 13.7% | [10] 11.2% | [12] 32.9% | [13] 46.4% | [14] 44% | [15] 50.8% | [16] 18% | [17] 39.9% | [18] 77.8% | [19] 31.8%
active: [6] 9.3% | [11] 9.2%

Cc1nc(N)nc(N[C@@H](C)c2nc3cccc(NCc4ccc(C(=O)NO)cc4)c3c(=O)n2-c2ccccc2)n1
inactive: [1] 74.7% | [2] 76.8% | [3] 84.5% | [4] 68.4% | [5] 80.3% | [6] 101% | [7] 77.5% | [8] 23.2% | [9] 32.9% | [10] 33.3% | [11] 17.2% | [12] 70.3% | [13] 90.5% | [14] 92.2% | [15] 86.7% | [16] 69.5% | [17] 85.9% | [18] 72.1% | [19] 103%

O=[N+]([O-])c1ccc(NC(=S)N/N=C/c2cc3ccccc3n3nnnc23)cc1
inactive: [1] 49.3% | [2] 36.6% | [3] 58.5% | [5] 56.8% | [6] 29.9% | [7] 25.4% | [8] 11.3% | [9] 20.4% | [11] 47.7% | [12] 71.2% | [13] 79.6% | [14] 63.8% | [15] 73.7% | [16] 54.5% | [17] 14.3% | [18] 67% | [19] 51.7%
active: [4] -1.57% | [10] 4.33%
